About 83,000 compounds went through this panel and 20% of them were active in at least one assay; those are over-represented in the sample as a whole.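 The endpoint reported here, percent growth, reads 100 for growth as untreated, 0 for no net growth and -100 for all cells dead.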 Values without a mark were called inactive. Active and inactive are the calls of the source. How the source made its calls: active means growth percent below 10; inactive means the rest.

Experiment in all cases: NCI-60 one-dose screen, 48 h (100 = growth as untreated, 0 = no growth, -100 = all killed)
Holding throughout (details): 10 µM unless noted

Assay [1] relates to SK-MEL-2 melanoma.
Assay [2] deals with EKVX NSCLC.
The test system of assay [3] is SN12C renal.
Assay [4] relates to UO-31 renal.
For assay [5], the system named is TK-10 renal.
Assay [6] has as its system ACHN renal.
In assay [7] the test system is CAKI-1 renal.
Assay [8] has as its system A498 renal.
The test system of assay [9] is CCRF-CEM leukemia.
Assay [10] deals with MOLT-4 leukemia.
Assay [11] deals with RPMI-8226 leukemia.
The subject of assay [12] is OVCAR-8 ovarian.
Assay [13] relates to OVCAR-5 ovarian.
The subject of assay [14] is OVCAR-4 ovarian.
Assay [15] has as its system SK-OV-3 ovarian.
The subject of assay [16] is IGROV1 ovarian.
Assay [17] deals with OVCAR-3 ovarian.
Assay [18] relates to HS 578T breast.
Assay [19] concerns NCI/ADR-RES ovarian.

For the molecule `Cc1nc2ccccc2c(/C=C/c2ccccc2)c1C(=O)/C=C/c1ccc(C(F)(F)F)cc1`, the growth was -22.5% (active) in [1]; -28.8% (active) in [2]; -61.5% (active) in [3]; -96.9% (active) in [4]; -51.2% (active) in assay [5]; -98.4% (active) in assay [6]. The growth is -76.6% (active) in assay [7]; -59.4% (active) in [8]; 9.14% (active) in assay [9]; 4.69% (active) in assay [10]; -29.1% (active) in [11]; 10.3% in [12]. Moreover, the growth in assay [13] was -34.6% (active); in [14], -42.8% (active); in assay [15] it was 7.69% (active); in assay [16], -72.4% (active); in assay [17], -86.5% (active); in assay [18], -10.9% (active). The growth in assay [19] is -1.24% (active).
With `CN1CCN(c2ccc(-c3cnc4c(-c5csc6ccccc56)cnn4c3)cc2)CC1`, the growth in [1] is -32.8% (active); in assay [2], 22%; in assay [3], 0.637% (active); in assay [4], -89.4% (active); in assay [5], -18.7% (active); in assay [6], -82.4% (active). The growth is -13.9% (active) in assay [7]; -55.5% (active) in [8]; 16.8% in [9]; 16.2% in [10]; -16.7% (active) in [11]; -29% (active) in assay [12]. Also, the growth was 7.38% (active) in [13]; 11.9% in [14]; 81.1% in assay [15]; 5.7% (active) in [16]; -68.6% (active) in assay [17]; -28.4% (active) in assay [18]. Further, in assay [19], the growth is -20.8% (active).
As to `CCN(CC)Cc1cc(Nc2c3ccc(Cl)cc3nc3ccc(OC)cc23)ccc1O`, the growth was 101% in assay [1]; 76.2% in assay [2]; 56.6% in assay [3]; 34.2% in assay [4]; 96.6% in assay [5]; 59.7% in [6]. For the same molecule, the growth is 69.8% in [7]; 77.2% in assay [8]; 60.4% in assay [9]; 22.6% in assay [10]; 21.7% in assay [11]; 37.5% in [12]. Besides, the growth in assay [13] was 51.2%; in [14] it was 58.6%; in [15], 54.7%; in assay [16], 29.6%; in assay [17] it was 56.6%; in [18], 72.7%. In [19], the growth is 42.3%.
For the molecule `O=c1[nH]c2c(ccc3cnccc32)c2c1CCC2`, the growth in assay [1] is -15.9% (active); in [2], -13.5% (active); in [3], 7.16% (active); in assay [4] it was -11.5% (active); in assay [5] it was -5.65% (active); in assay [6] it was 6.67% (active). In addition, the growth in [7] was -19.9% (active); in assay [8] it was -51.5% (active); in [9], -22.3% (active); in [10] it was 15.9%; in assay [11], -31% (active); in assay [12], 13.9%. For the same molecule, the growth in [13] was -2.64% (active); in assay [14] it was 28.3%; in assay [15] it was 3.27% (active); in assay [16], -71% (active); in assay [17] it was -27% (active); in assay [18], -21.8% (active). Further, the growth in assay [19] was 7.35% (active).
For the molecule `CCN(CC)S(=O)(=O)c1ccc(NC(=O)CSc2nnc(C)n2-c2ccccc2)cc1`, the growth in [1] was 92.5%; in [2], 107%; in assay [3], 98.1%; in assay [4], 80.8%; in assay [5], 126%; in assay [6], 98.7%. Moreover, the growth in assay [7] was 106%; in assay [8], 107%; in assay [9], 97.9%; in [10] it was 96.2%; in assay [11], 103%; in [12] it was 102%. The growth is 95.4% in [13]; 102% in assay [14]; 105% in assay [15]; -1.42% (active) in [16]; 116% in [17]; 95.5% in [18]. The growth in [19] was 99.2%.
As to `Oc1ccc(CCl)c2cccnc12`, the growth was 81.2% in [1]; 51.6% in [2]; 77% in assay [3]; 45.3% in [4]; 104% in assay [5]; 64.1% in assay [6]. In addition, the growth in [7] was 88.8%; in assay [8] it was 101%; in [9], 31.8%; in [10] it was 82.6%; in assay [11], 57.4%; in [12], 73.8%. Further, the growth in assay [13] was 88.4%; in assay [14], 24.6%; in [15], 87.9%; in assay [16], 78.8%; in assay [17] it was 10.8%; in [18], 79.7%. The growth in [19] was 28.8%.
On to `Cc1cc2nc3ccc(N=Nc4ccc(N(C)C)cc4)cc3n(-c3ccccc3)c-2cc1=N`, for which the growth in assay [1] is -94.6% (active); in [2], -94.6% (active); in assay [3], -52.8% (active); in assay [4], -91.2% (active); in assay [5], -82.2% (active); in [6], -92% (active). In addition, the growth in [7] is -96.5% (active); in [8], -46.9% (active); in assay [9] it was -47.3% (active); in assay [10], 0.81% (active); in assay [11], -63.5% (active); in assay [12], -22% (active). In addition, the growth was -78.5% (active) in [13]; -93.2% (active) in assay [14]; -78% (active) in assay [15]; -88.8% (active) in assay [16]; -85% (active) in assay [17]; -25.3% (active) in assay [18]. Also, the growth in [19] was 4.97% (active).
As to `COc1cccc(-c2nn(-c3ccccc3)cc2-c2ccnc(N3CCOCC3)c2)c1`, the growth in [1] was 96.7%; in assay [2] it was 82.2%; in assay [3] it was 98%; in assay [4] it was 66.2%; in assay [5], 92%; in [6], 84.3%. Also, the growth in assay [7] was 81.4%; in assay [8], 71.7%; in assay [9] it was 97.8%; in assay [10], 59.2%; in assay [11] it was 67.9%; in [12] it was 96.6%. In addition, the growth in assay [13] was 94.7%; in assay [14], 84.2%; in assay [15], 87.9%; in assay [16], 79.5%; in assay [17], 95.5%; in assay [18] it was 115%. Moreover, the growth in [19] was 77.5%.

The values are drawn from PubChem BioAssay (NCI).
